Consider 8 compounds from PubChem BioAssay (EPA / NIEHS).

Several values for one entry are separate records, joined by “and”; a condition that tells them apart may be missing. Equal values may be shown once. Inconclusive results are not listed. Some structures have more than one record in an assay (separate samples or runs), and their calls can disagree. Activity calls are given as the source filed them. The calls were made as follows: active = hit-call score of the fitted dose curve at least 0.9, where 1 is the maximum; inconclusive = response in the unintended direction; inactive = score below 0.9.

For assay [1], the target named is guinea pig Bradykinin Receptor B2 (BK2), BDKRB2 (gene 100135486) (UniProt O70526). The assay can be described thus: NVS_GPCR_gBK2: NovaScreen (NVS) G Protein-Coupled Receptor Assay for guinea pig Bradykinin Receptor B2 (BK2) (AID 2283292). The procedure, abridged: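 Guinea pig ileum membrane preparation incubated 1 h with radioligand and test chemical; bound counts measured after filtration. Primary duplicate screening at 25 uM, then singleton concentration series with a 50 uM top dose; DMSO as baseline.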

The target in assay [2] is mouse Cholecystokinin, CCK1 Receptor (CCKA), Cckar (gene 12425) (UniProt O08786). The assay can be described thus: NVS_GPCR_mCCKAPeripheral: NovaScreen (NVS) G Protein-Coupled Receptor Assay for mouse Cholecystokinin, CCK1 Receptor (CCKA) (AID 2283285). In a few lines: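 Chemicals were first screened in duplicate at 25 uM, with those meeting threshold (e.g., 30% inhibition) retested in singleton concentration series to 50 uM maximum. Binding of radioligand to mouse pancreatic membranes was read after 2 h by filtration and scintillation counting.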

Assay [3] has as its target human Opioid Receptor Mu (Opiate Mu), OPRM1 (gene 4988) (UniProt P35372). Nature of the assay: NVS_GPCR_hOpiate_mu: NovaScreen (NVS) G Protein-Coupled Receptor Assay for human Opioid Receptor Mu (Opiate Mu) (AID 2283290).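 Also: hits lower bound tracer signal versus DMSO meaning displacement of the ligand.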 In a few lines: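 Here, radioligand binding to CHO-extracted receptor was measured after 2.5 h using filter-based scintillation detection. Initial single-concentration screening used 25 uM in duplicate with plate controls; confirmed actives went to concentration-response testing.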

Assay [4] addresses mouse Cholecystokinin, CCK2 Receptor (CCKB), Cckbr (gene 12426) (UniProt P56481). The assay can be described thus: NVS_GPCR_mCKKBCentral: NovaScreen (NVS) G Protein-Coupled Receptor Assay for mouse Cholecystokinin, CCK2 Receptor (CCKB) (AID 2283293). In a few lines: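 Mouse forebrain membrane preparation incubated 2 h with chemical and radioligand; bound radioactivity counted after filtration. Single-concentration duplicate screen at 25 uM, then concentration series to 50 uM max for hits, DMSO as baseline.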

Assay [5] deals with rat Adrenergic Receptor, Alpha 2 (Adra2), Non-selective Binding, Adra2a (gene 25083) (UniProt P22909). The assay can be described thus: NVS_GPCR_rAdra2_NonSelective: NovaScreen (NVS) G Protein-Coupled Receptor Assay for rat Adrenergic Receptor, Alpha 2 (Adra2), Non-selective Binding (AID 2283299). The procedure, abridged: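 Filter-based scintillation counting of radioligand binding to rat cortical membrane receptors, measured 1.25 hours post-dosing; loss of signal versus DMSO indicates displacement. Initial single-concentration duplicate at 25 uM, then concentration series.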

The target in assay [6] is human Thromboxane A2 Receptor (TXA2), TBXA2R (gene 6915) (UniProt P21731). The assay can be described thus: NVS_GPCR_hTXA2: NovaScreen (NVS) G Protein-Coupled Receptor Assay for human Thromboxane A2 Receptor (TXA2) (AID 2283282).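 Also: actives reduce bound radioligand signal relative to DMSO baseline.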 In a few lines:
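Cell-free radioligand binding with human platelet-derived receptor; 1 h after dosing, filter-based scintillation counting, loss of signal vs DMSO. Primary screen in duplicate at 25 uM.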

The subject of assay [7] is rabbit Platelet Activating Factor Receptor (PAF), gene 100354046. Nature of the assay: NVS_GPCR_rabPAF: NovaScreen (NVS) G Protein-Coupled Receptor Assay for rabbit Platelet Activating Factor Receptor (PAF) (AID 2283287). In a few lines:
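Rabbit platelet membrane preparation; radioligand displacement read by filter-based scintillation counting 1 h after dosing, loss of signal versus DMSO. Primary screen in duplicate at 25 uM, actives followed up in concentration series.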

Assay [8] has as its system guinea pig Atrionatriuretic Peptide Receptor A (ANPA), gene 100135578. Nature of the assay: NVS_GPCR_gANPA: NovaScreen (NVS) G Protein-Coupled Receptor Assay for guinea pig Atrionatriuretic Peptide Receptor A (ANPA) (AID 2283291). The procedure, abridged:
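Displacement of specific radioligand from guinea pig cerebellum membranes was read by scintillation after 1 h. A duplicate single-point screen at 25 uM was followed by a concentration series up to 50 uM, analysed relative to DMSO.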

Assay [9] concerns rat Adrenergic, Alpha 1B Receptor (Adra1B), gene 24173. Nature of the assay: NVS_GPCR_rAdra1B: NovaScreen (NVS) G Protein-Coupled Receptor Assay for rat Adrenergic, Alpha 1B Receptor (Adra1B) (AID 2283297). The procedure, abridged:
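Filter-binding radioligand competition on membranes from rat liver, read after 1 h by scintillation counting. Single-concentration duplicate screen at 25 uM, followed by concentration-response on actives, normalised to DMSO.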

For assay [10], the target named is guinea pig Serotonin, 5-Hydroxytryptamine Receptor 4 (5HT4), HTR4 (gene 100135548) (UniProt O70528). Nature of the assay: NVS_GPCR_g5HT4: NovaScreen (NVS) G Protein-Coupled Receptor Assay for guinea pig Serotonin, 5-Hydroxytryptamine Receptor 4 (5HT4) (AID 2283294). The procedure, abridged: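 Compounds first screened in duplicate at 25 uM, actives followed up in concentration series. Binding measured as displacement of specific radioligand from guinea pig striatal membranes, 1 h, filter-based scintillation read-out versus DMSO baseline.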

The target in assay [11] is rat Adrenergic, Alpha 1A Receptor (Adra1A), Adra1a (gene 29412) (UniProt P43140). The assay can be described thus: NVS_GPCR_rAdra1A: NovaScreen (NVS) G Protein-Coupled Receptor Assay for rat Adrenergic, Alpha 1A Receptor (Adra1A) (AID 2283296). In a few lines: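 Filter radiodetection after 1 h competitive binding on CEC-pretreated rat cortical membranes. Duplicate single-point screening at 25 uM; active chemicals retested across concentration series.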

For assay [12], the target named is rat Corticotropin Releasing Factor Receptor (CRF), Crhr1 (gene 58959) (UniProt P35353). Nature of the assay: NVS_GPCR_rCRF: NovaScreen (NVS) G Protein-Coupled Receptor Assay for rat Corticotropin Releasing Factor Receptor (CRF) (AID 2283300). In a few lines: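 Single-concentration (25 uM, duplicate) radioligand binding on rat cortical membrane preparations, counted by scintillation after 2 h. Activity scored as signal loss relative to DMSO negative control.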

Assay [13] addresses rat Serotonin, 5-Hydroxytryptamine Receptor 1 (5HT1), Non-Selective Binding, Htr1a (gene 24473) (UniProt P19327). The assay can be described thus: NVS_GPCR_r5HT1_NonSelective: NovaScreen (NVS) G Protein-Coupled Receptor Assay for rat Serotonin, 5-Hydroxytryptamine Receptor 1 (5HT1), Non-Selective Binding (AID 2283286). In a few lines: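 Binding of a radioligand to rat cortex membranes is read by filtration and scintillation counting after 1 h. Compounds were screened at 25 uM in duplicate. Actives were then titrated to a top of 50 uM. DMSO is the baseline.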

The target of assay [14] is human Orphanin, Opioid Related Nociceptin Receptor 1 (ORL1), OPRL1 (gene 4987) (UniProt P41146). Nature of the assay: NVS_GPCR_hORL1: NovaScreen (NVS) G Protein-Coupled Receptor Assay for human Orphanin, Opioid Related Nociceptin Receptor 1 (ORL1) (AID 2283283). In a few lines:
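Cell-free binding using HEK293-derived receptor protein: radioligand displacement measured by filter scintillation 1 hour after dosing. Primary testing at 25 uM in duplicate, followed by singleton concentration series up to 50 uM; DMSO served as negative control.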

Assay [15] addresses human Vasopressin 1A Receptor (V1A), AVPR1A (gene 552) (UniProt P37288). Nature of the assay: NVS_GPCR_hV1A: NovaScreen (NVS) G Protein-Coupled Receptor Assay for human Vasopressin 1A Receptor (V1A) (AID 2283284). In a few lines:
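Single-concentration duplicate screen at 25 uM, with concentration-response follow-up (top 50 uM) for actives. The assay measured displacement of a radioligand from human platelet-derived receptor after 1.5 h, detected by filtration and scintillation counting.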

Assay [16] has as its system 5-hydroxytryptamine receptor 2C (pig). Nature of the assay: NVS_GPCR_p5HT2C: NovaScreen (NVS) G Protein-Coupled Receptor Assay for pig Serotonin, 5-Hydroxytryptamine Receptor 2C (5HT2C) (AID 2283288). In a few lines:
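Radioligand displacement on membranes from pig choroid plexus, detected by filter scintillation counting after 1 h. Tested first at a single 25 uM in duplicate, then in concentration-response for actives; DMSO served as baseline.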

Assay [17] has as its target rat Adrenergic Receptor, Beta (Adrb), Non-selective Binding, Adrb1 (gene 24925) (UniProt P18090). The assay can be described thus: NVS_GPCR_rAdrb_NonSelective: NovaScreen (NVS) G Protein-Coupled Receptor Assay for rat Adrenergic Receptor, Beta (Adrb), Non-selective Binding (AID 2283298). The procedure, abridged:
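Rat cortical membranes incubated 1 h with beta-adrenergic radioligand and test chemical; bound ligand measured by filtration and scintillation counting. Screen at 25 uM duplicate, then concentration series with 50 uM maximum; loss of signal versus DMSO.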

Assay [18] has as its target rat Gamma-Aminobutyric Acid Type B Receptor (GABBR), Gabbr1 (gene 81657) (UniProt Q9Z0U4). The assay can be described thus: NVS_GPCR_rGABBR: NovaScreen (NVS) G Protein-Coupled Receptor Assay for rat Gamma-Aminobutyric Acid Type B Receptor (GABBR) (AID 2283301). In a few lines: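 Rat cortical membrane preparation, competitive radioligand binding for 1 h with filtration and scintillation readout. Actives from duplicate single-point 25 uM screening proceeded to concentration series with 50 uM top concentration.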

Chain of human Opioid Receptor Mu (Opiate Mu), OPRM1 (gene 4988) (P35372 whole entry, looked up): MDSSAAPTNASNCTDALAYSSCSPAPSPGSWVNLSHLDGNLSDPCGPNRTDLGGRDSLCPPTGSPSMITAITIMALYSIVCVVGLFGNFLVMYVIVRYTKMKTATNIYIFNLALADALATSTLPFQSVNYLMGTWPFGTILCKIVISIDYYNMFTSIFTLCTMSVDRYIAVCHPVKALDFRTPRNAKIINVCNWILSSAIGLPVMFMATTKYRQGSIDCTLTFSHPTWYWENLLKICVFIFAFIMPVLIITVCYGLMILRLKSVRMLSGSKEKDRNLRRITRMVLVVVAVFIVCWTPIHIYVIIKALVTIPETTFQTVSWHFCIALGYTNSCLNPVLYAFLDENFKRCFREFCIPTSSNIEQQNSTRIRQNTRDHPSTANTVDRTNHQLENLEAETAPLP
Chain of guinea pig Serotonin, 5-Hydroxytryptamine Receptor 4 (5HT4), HTR4 (gene 100135548) (O70528 whole entry, looked up): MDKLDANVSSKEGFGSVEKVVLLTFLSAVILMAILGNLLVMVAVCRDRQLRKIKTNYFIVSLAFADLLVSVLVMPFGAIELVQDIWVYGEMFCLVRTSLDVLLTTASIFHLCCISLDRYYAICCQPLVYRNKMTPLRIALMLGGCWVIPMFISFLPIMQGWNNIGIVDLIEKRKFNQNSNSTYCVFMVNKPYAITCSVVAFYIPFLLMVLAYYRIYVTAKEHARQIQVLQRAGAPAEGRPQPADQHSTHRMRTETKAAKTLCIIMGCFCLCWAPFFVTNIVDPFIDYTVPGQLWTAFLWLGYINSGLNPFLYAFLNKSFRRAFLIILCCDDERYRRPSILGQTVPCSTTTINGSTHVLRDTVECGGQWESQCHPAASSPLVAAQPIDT
Chain of human Thromboxane A2 Receptor (TXA2), TBXA2R (gene 6915) (P21731 whole entry, looked up): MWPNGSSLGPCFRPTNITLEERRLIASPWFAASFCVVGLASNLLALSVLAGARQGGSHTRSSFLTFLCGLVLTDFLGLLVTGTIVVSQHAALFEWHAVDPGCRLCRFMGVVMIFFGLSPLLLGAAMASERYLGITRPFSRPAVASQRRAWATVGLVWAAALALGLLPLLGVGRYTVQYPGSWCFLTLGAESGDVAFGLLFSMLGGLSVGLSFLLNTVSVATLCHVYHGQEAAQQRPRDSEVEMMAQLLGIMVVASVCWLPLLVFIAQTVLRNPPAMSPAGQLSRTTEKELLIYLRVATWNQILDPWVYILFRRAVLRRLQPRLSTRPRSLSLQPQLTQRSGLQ
Chain of mouse Cholecystokinin, CCK2 Receptor (CCKB), Cckbr (gene 12426) (P56481 whole entry, looked up): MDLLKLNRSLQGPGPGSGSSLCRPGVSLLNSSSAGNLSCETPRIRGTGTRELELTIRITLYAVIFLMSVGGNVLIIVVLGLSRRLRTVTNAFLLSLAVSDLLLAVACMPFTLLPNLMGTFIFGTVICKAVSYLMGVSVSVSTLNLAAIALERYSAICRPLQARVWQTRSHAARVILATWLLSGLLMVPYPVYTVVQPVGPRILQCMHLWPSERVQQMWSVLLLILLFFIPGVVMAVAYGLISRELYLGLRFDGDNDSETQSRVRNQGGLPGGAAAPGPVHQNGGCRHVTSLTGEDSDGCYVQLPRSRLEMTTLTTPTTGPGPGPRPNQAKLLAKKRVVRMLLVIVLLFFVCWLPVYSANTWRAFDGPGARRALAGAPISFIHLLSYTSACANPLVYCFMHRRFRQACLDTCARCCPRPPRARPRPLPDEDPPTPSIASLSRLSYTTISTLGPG
Chain of mouse Cholecystokinin, CCK1 Receptor (CCKA), Cckar (gene 12425) (O08786 whole entry, looked up): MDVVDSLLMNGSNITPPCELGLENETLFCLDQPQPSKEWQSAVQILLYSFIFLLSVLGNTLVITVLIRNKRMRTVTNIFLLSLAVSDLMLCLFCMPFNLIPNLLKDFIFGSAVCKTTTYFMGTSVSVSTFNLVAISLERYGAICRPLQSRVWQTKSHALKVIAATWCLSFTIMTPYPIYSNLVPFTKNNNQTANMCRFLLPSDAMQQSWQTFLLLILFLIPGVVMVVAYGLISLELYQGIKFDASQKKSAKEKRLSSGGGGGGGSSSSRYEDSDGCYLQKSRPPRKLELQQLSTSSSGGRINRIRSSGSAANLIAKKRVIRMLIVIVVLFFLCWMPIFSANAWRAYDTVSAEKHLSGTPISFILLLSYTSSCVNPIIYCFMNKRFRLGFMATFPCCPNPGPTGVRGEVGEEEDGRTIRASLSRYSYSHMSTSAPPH
Chain of human Orphanin, Opioid Related Nociceptin Receptor 1 (ORL1), OPRL1 (gene 4987) (P41146 whole entry, looked up): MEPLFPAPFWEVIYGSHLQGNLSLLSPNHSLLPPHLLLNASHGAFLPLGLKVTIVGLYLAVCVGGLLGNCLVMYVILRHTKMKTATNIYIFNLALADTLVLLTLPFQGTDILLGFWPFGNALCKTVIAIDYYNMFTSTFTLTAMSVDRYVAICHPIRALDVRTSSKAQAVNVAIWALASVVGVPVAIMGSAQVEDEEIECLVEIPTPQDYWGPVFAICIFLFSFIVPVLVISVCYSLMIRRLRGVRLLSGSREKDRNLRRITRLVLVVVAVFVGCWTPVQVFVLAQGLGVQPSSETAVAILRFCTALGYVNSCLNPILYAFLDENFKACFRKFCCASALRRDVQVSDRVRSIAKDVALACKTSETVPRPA
Chain of guinea pig Bradykinin Receptor B2 (BK2), BDKRB2 (gene 100135486) (O70526 whole entry, looked up): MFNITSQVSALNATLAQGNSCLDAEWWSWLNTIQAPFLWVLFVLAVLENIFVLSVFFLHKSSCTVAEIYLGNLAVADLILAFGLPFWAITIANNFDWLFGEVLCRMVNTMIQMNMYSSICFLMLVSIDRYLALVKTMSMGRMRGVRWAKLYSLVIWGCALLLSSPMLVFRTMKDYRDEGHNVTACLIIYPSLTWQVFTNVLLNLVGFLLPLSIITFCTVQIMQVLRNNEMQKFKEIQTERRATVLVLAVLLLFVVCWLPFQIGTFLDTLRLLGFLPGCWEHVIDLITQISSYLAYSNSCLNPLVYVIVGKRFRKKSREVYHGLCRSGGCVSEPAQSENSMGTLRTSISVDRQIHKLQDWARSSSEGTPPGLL
Chain of rat Adrenergic Receptor, Beta (Adrb), Non-selective Binding, Adrb1 (gene 24925) (P18090 whole entry, looked up): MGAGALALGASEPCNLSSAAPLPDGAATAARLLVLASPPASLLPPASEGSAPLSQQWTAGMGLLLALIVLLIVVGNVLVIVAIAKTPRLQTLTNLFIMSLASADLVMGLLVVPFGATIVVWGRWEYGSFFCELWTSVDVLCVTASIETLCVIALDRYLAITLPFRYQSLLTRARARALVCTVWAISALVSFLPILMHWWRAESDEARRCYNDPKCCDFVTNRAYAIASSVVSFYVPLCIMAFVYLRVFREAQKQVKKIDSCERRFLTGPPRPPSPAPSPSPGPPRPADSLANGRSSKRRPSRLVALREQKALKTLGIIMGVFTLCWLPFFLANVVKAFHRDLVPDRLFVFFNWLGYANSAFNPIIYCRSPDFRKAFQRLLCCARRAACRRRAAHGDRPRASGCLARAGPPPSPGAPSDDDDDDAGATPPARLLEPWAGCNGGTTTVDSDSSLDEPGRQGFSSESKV
Chain of rat Adrenergic, Alpha 1A Receptor (Adra1A), Adra1a (gene 29412) (P43140 whole entry, looked up): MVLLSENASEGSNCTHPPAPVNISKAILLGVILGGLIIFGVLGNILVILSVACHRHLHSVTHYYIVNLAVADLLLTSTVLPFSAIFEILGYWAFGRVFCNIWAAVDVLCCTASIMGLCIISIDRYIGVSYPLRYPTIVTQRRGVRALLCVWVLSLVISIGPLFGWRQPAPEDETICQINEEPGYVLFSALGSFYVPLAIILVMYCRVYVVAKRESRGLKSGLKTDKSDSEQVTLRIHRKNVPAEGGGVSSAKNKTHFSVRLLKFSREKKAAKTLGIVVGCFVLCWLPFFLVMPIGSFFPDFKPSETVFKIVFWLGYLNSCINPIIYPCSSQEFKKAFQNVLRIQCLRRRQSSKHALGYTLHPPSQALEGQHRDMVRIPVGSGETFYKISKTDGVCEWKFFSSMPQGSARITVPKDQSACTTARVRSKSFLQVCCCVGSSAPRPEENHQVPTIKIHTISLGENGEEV
Chain of rat Corticotropin Releasing Factor Receptor (CRF), Crhr1 (gene 58959) (P35353 whole entry, looked up): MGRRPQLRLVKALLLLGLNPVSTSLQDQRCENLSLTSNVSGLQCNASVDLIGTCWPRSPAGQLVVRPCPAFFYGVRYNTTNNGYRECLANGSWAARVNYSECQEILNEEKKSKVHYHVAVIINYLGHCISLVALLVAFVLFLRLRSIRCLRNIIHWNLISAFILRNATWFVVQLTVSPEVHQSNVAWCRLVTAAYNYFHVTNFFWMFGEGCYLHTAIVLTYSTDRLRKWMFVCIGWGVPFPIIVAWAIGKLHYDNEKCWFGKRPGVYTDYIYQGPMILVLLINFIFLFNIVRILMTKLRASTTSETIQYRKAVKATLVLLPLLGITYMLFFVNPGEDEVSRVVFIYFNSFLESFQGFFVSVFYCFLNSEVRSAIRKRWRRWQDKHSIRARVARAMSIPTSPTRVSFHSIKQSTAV
Chain of rat Serotonin, 5-Hydroxytryptamine Receptor 1 (5HT1), Non-Selective Binding, Htr1a (gene 24473) (P19327 whole entry, looked up): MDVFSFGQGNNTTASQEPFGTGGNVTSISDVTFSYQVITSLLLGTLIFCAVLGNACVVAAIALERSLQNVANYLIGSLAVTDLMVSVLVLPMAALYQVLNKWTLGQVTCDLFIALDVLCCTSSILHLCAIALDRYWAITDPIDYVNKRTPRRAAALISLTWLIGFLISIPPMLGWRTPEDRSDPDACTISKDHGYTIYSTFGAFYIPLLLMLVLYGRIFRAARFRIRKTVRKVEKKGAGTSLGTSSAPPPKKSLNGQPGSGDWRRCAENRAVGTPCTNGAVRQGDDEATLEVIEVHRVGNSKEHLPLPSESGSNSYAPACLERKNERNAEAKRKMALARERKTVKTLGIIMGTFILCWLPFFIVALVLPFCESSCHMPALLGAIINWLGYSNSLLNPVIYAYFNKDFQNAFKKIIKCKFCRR

As to `COC(=O)c1ccccc1S(=O)(=O)NC(=O)N(C)c1nc(C)nc(OC)n1`, the call in [1] was inactive.

With `CCCN(CCOc1c(Cl)cc(Cl)cc1Cl)C(=O)n1ccnc1`, the AC50 (usually the midpoint of the concentration-response curve, whichever way the signal moves) was 10.5 µM (active) in assay [2], 10.5 µM (active) in [3], 6.71 µM (active) in [4] and 1.85 µM (active) in assay [5].

In the case of `O=S(=O)(O)C(F)(F)C(F)(F)C(F)(F)C(F)(F)C(F)(F)C(F)(F)C(F)(F)C(F)(F)F`, the AC50 in assay [6] is 15.8 µM (active) [middle of 4 runs]. Further, the result in [6], in assay [7], in [8] and in assay [9] was inactive.

In the case of `O=C(Nc1ccccc1)Nc1cnns1`, the compound was classed as inactive in assay [7], in [11] and in assay [12]. In addition, the half-maximal activity concentration (AC50) in assay [10] was 6.99 µM (active).

`COP(=S)(OC)Oc1ccc([N+](=O)[O-])cc1`: the call in [13] was inactive.

With `Oc1ccc(Cl)cc1Cc1ccccc1`, the concentration at half-maximal activity (AC50) in [6] is 7.86 µM (active) and 5.43 µM (active); in assay [14], 25.2 µM (active) and 47 µM (active); in [2], 25.2 µM (active) [middle of 5 runs]; in [16], 12.6 µM (active) [middle of 4 runs]; in assay [3] it was 16.5 µM (active) [middle of 6 runs]; in [4] it was 19.8 µM (active) [middle of 4 runs]. The AC50 in assay [10] is 17.2 µM (active) [middle of 6 runs]. For the same compound, the outcome in [6], in assay [15], in [3], in [17] and in assay [18] was inactive.

Turning to `CCS(=O)(=O)c1cccnc1S(=O)(=O)NC(=O)Nc1nc(OC)cc(OC)n1`, in [7], the compound was classed as inactive.

For the compound `[2H]C1([2H])[n+]2ccccc2-c2cccc[n+]2C1([2H])[2H]`, the compound was classed as inactive in assay [7].
